# The campaign covered roughly 5,500 compounds. About 2,000 (36%) were called active. Not shown: some 18% with an inconclusive outcome. This is one part of the list. Unmarked numbers belong to inactive results. Cut-off read from the data, not from the text of the source: active = normalized growth mostly below about 0.91 (no sharp cut-off); inconclusive = no clear call, values can overlap the other calls; inactive = mostly above about 0.92.
# Assay: chemical genetic growth profiling, strain panel (AID 1159580);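 note: tested at 20 µM; growth read once vehicle control cultures reached saturation at 30 °C; 1 = growth at the plate median or of vehicle wells; lower values mean less growth of the strain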
# Settings: S. cerevisiae deletion strains, growth OD
# [1] = locus YDL101C, strain DUN1, hits give low values
# [2] = locus YHR030C, strain SLT2, hits give low values
compound,measurement,setting,value
CC(C)/C(=N/OC(=O)c1ccc([N+](=O)[O-])cc1)c1ccccc1,normalized growth,"locus YAR019C, strain CDC15, hits give low values",0.974
same,normalized growth,"locus YBL105C, strain PKC1, hits give low values",0.965
same,normalized growth,"locus YBR136W, strain MEC1, hits give low values",0.967
same,normalized growth,"locus YBR160W, strain CDC28, hits give low values",0.957
same,normalized growth,"locus YDL017W, strain CDC7, hits give low values",0.963
same,normalized growth,"locus YDL028C, strain MPS1, hits give low values",0.955
same,normalized growth,[1],0.952
same,normalized growth,"locus YDL108W, strain KIN28, hits give low values",0.962
same,normalized growth,"locus YDL214C, strain PRR2, hits give low values",0.148 (active)
same,normalized growth,"locus YDR052C, strain DBF4, hits give low values",0.979
same,normalized growth,"locus YDR054C, strain cdc34, hits give low values",0.955
same,normalized growth,"locus YDR226W, strain ADK1, hits give low values",0.949
same,normalized growth,"locus YER123W, strain YCK3, hits give low values",0.909
same,normalized growth,"locus YFR003C, strain YPI1, hits give low values",0.96
same,normalized growth,"locus YGR040W, strain KSS1, hits give low values",0.231 (active)
same,normalized growth,"locus YGR052W, strain FMP48, hits give low values",0.814
same,normalized growth,"locus YGR092W, strain DBF2, hits give low values",0.843
same,normalized growth,[2],0.337 (active)
same,normalized growth,"locus YIL147C, strain SLN1, hits give low values",0.96
same,normalized growth,"locus YJL095W, strain BCK1, hits give low values",0.745
same,normalized growth,"locus YJL128C, strain PBS2, hits give low values",0.943
same,normalized growth,"locus YJR016C, strain ILV3, hits give low values",0.957
same,normalized growth,"locus YJR066W, strain TOR1 (second series), hits give low values",0.137 (active)
same,normalized growth,"locus YJR066W, strain TOR1, hits give low values",0.769
same,normalized growth,"locus YKL048C, strain ELM1, hits give low values",0.991
same,normalized growth,"locus YKL067W, strain YNK1, hits give low values",0.911
same,normalized growth,"locus YKL101W, strain HSL1, hits give low values",0.242 (active)
same,normalized growth,"locus YKL203C, strain TOR2, hits give low values",0.802
same,normalized growth,"locus YLR113W, strain HOG1, hits give low values",0.604 (active)
same,normalized growth,"locus YLR133W, strain CKI1, hits give low values",0.175 (active)
same,normalized growth,"locus YLR403W, strain SFP1, hits give low values",0.0636 (active)
same,normalized growth,"locus YML070W, strain DAK1, hits give low values",0.909
same,normalized growth,"locus YMR001C, strain CDC5, hits give low values",0.384 (active)
same,normalized growth,"locus YMR205C, strain PFK2 (second series), hits give low values",0.126 (active)
same,normalized growth,"locus YNL006W, strain LST8, hits give low values",0.507 (active)
same,normalized growth,"locus YNL020C, strain ARK1, hits give low values",0.174 (active)
same,normalized growth,"locus YNL161W, strain CBK1, hits give low values",0.378 (active)
same,normalized growth,"locus YNL183C, strain NPR1, hits give low values",0.595
same,normalized growth,"locus YNL207W, strain RIO2, hits give low values",0.955
same,normalized growth,"locus YOR119C, strain RIO1, hits give low values",0.814
same,normalized growth,"locus YOR329C, strain SCD5, hits give low values",0.637 (active)
same,normalized growth,"locus YPL153C, strain RAD53, hits give low values",0.671
same,normalized growth,"locus YPL209C, strain IPL1, hits give low values",0.966
same,normalized growth,"locus YPL256C, strain CLN2, hits give low values",0.582 (active)
same,normalized growth,"locus YPR106W, strain ISR1, hits give low values",0.978
same,normalized growth,"locus YPR111W, strain DBF20, hits give low values",0.972
same,normalized growth,"strain NNK1, hits give low values",0.97
CC1CC(=O)Nc2ccccc2N1C(=O)c1ccc([N+](=O)[O-])cc1 (stereo not given),normalized growth,"locus YAL013W, strain DEP1, hits give low values",1.01
same,normalized growth,"locus YBR229C, strain ROT2, hits give low values",1.01
same,normalized growth,"locus YCL061C, strain MRC1, hits give low values",1.02
same,normalized growth,[1],1.05
same,normalized growth,"locus YDL134C, strain PPH21, hits give low values",1.01
same,normalized growth,"locus YDR150W, strain NUM1, hits give low values",0.937
same,normalized growth,"locus YEL061C, strain CIN8, hits give low values",0.991
same,normalized growth,"locus YGR078C, strain PAC10, hits give low values",1.03
same,normalized growth,[2],1.01
same,normalized growth,"locus YHR087W, strain rtc3, hits give low values",0.978
same,normalized growth,"locus YJL187C, strain SWE1, hits give low values",1.01
same,normalized growth,"locus YJR043C, strain POL32, hits give low values",1.02
same,normalized growth,"locus YJR075W, strain HOC1, hits give low values",1.01
same,normalized growth,"locus YLR039C, strain RIC1, hits give low values",1.03
same,normalized growth,"locus YLR058C, strain SHM2 (second series), hits give low values",0.998
same,normalized growth,"locus YLR085C, strain ARP6, hits give low values",1.03
same,normalized growth,"locus YLR262C, strain YPT6, hits give low values",1
same,normalized growth,"locus YML094W, strain GIM5, hits give low values",1.02
same,normalized growth,"locus YMR219W, strain ESC1, hits give low values",1.01
same,normalized growth,"locus YMR263W, strain SAP30, hits give low values",1.05
same,normalized growth,"locus YNL153C, strain GIM3, hits give low values",1.02
same,normalized growth,"locus YNL298W, strain CLA4 (second series), hits give low values",1.05
same,normalized growth,"locus YNL322C, strain KRE1, hits give low values",1
same,normalized growth,"locus YNR030W, strain Alg12, hits give low values",1.02
same,normalized growth,"locus YOL006C, strain TOP1, hits give low values",1.01
same,normalized growth,"locus YPL055C, strain LGE1, hits give low values",0.996
same,normalized growth,"locus YPL241C, strain CIN2, hits give low values",1.02
same,normalized growth,"locus YPR135W, strain CTF4, hits give low values",1.03
